# Assay results reported in PubChem BioAssay (NCI).
# This is part of a sample that, as a whole, favours compounds with a hit. Of some 83,000 tested, about 20% had one in any assay.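 Testing used 96-well plates and a 48-hour single-concentration exposure. Example: -40 means 40% of the starting cells died.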 Values without a mark were called inactive. Activity calls are given as the source filed them. How the source made its calls: active means growth percent below 10; inactive means the rest.
# Tests used:
# Assay in all cases: NCI-60 one-dose screen, 48 h (100 = growth as untreated, 0 = no growth, -100 = all killed)
# SR leukemia = settings: 10 µM
# RPMI-8226 leukemia = settings: 10 µM
# OVCAR-8 ovarian = settings: 10 µM
# OVCAR-5 ovarian = settings: 10 µM
# OVCAR-4 ovarian = settings: 10 µM
# SK-OV-3 ovarian = settings: 10 µM
# IGROV1 ovarian = settings: 10 µM
# OVCAR-3 ovarian = settings: 10 µM
# HS 578T breast = settings: 10 µM
# NCI/ADR-RES ovarian = settings: 10 µM
# T-47D breast = settings: 10 µM
# BT-549 breast = settings: 10 µM
# MDA-MB-435 melanoma = settings: 10 µM
# SW-620 colon = settings: 10 µM
# MCF7 breast = settings: 10 µM unless noted
# HCC-2998 colon = settings: 10 µM
# KM12 colon = settings: 10 µM
# HCT-116 colon = settings: 10 µM
SMILES,growth (SR leukemia),growth (RPMI-8226 leukemia),growth (OVCAR-8 ovarian),growth (OVCAR-5 ovarian),growth (OVCAR-4 ovarian),growth (SK-OV-3 ovarian),growth (IGROV1 ovarian),growth (OVCAR-3 ovarian),growth (HS 578T breast),growth (NCI/ADR-RES ovarian),growth (T-47D breast),growth (BT-549 breast),growth (MDA-MB-435 melanoma),growth (SW-620 colon),growth (MCF7 breast),growth (HCC-2998 colon),growth (KM12 colon),growth (HCT-116 colon)
c1cc2cccc3c4cccc5cccc(c(c1)c23)c54,108%,113%,112%,106%,95.5%,94.1%,125%,108%,112%,108%,90.2%,104%,111%,108%,84%,96.7%,104%,–
COc1ccc(OC)c(/C=C2\CCc3ccccc3C2=O)c1,31.6%,35.7%,65.4%,72.9%,70.9%,53%,50.9%,9.47% (active),45.4%,17.8%,56.3%,44.3%,-37.9% (active),17.4%,–,73.9%,22.8%,19.3%
O=C(O)C(c1ccccc1)C(O)c1ccccc1 (stereo not drawn),94.6%,101%,99.4%,103%,120%,99.9%,101%,116%,100%,107%,94.4%,110%,105%,106%,95.3%,97.9%,108%,–
COS(=O)(=O)c1ccc(Br)cc1,135%,111%,98.6%,93.4%,107%,104%,118%,101%,114%,93.7%,93.9%,113%,110%,97.5%,97.3%,–,91.7%,–
Cc1cc(O)ccc1O,104%,59.5%,104%,116%,98.5%,112%,114%,110%,103%,96.5%,101%,83.5%,97.7%,117%,–,121%,105%,96.4%
N#Cc1ccc(OC(=O)Nc2ccc(Cl)c(Cl)c2)cc1,39.4%,5.09% (active),59%,91.6%,66.7%,107%,64.4%,33.3%,103%,65.5%,27.9%,93.3%,99.3%,96.2%,–,87.1%,42.9%,50%
Clc1ccc(-c2n[nH]c3c2Cc2ccccc2-3)cc1Cl,112%,57.9%,110%,111%,99.9%,99.4%,63%,110%,110%,95.1%,29%,97.6%,107%,–,35.4%,92.2%,102%,90.8%
Nc1ccc(N=Nc2ccc(S(=O)(=O)O)cc2)c2ccccc12,96.9%,98%,103%,106%,103%,72.2%,94.1%,99%,96.6%,97.3%,57.3%,102%,98.6%,–,91.4%,88.3%,99.2%,89%
CC(C)C1CCCCC1O (stereo not drawn),130%,105%,109%,91%,118%,109%,130%,117%,105%,104%,107%,105%,100%,107%,–,–,107%,109%
CCOC(=O)Nc1nn[nH]n1,103%,106%,111%,92.3%,111%,116%,110%,103%,93.7%,103%,113%,106%,111%,90.2%,–,–,106%,107%
CCN(CC)c1ccc2nc3ccc(=[N+](CC)CC)cc-3oc2c1,22.5%,6.38% (active),-9.58% (active),-30.1% (active),-88.7% (active),-9.43% (active),-31.8% (active),-7.91% (active),58.1%,90.3%,-2.86% (active),48%,-14.7% (active),6.33% (active),–,–,4.22% (active),-40.7% (active)
C[C@@H](c1ccccc1)[C@@H](C(=O)O)c1ccccc1,105%,99.7%,98.2%,105%,94.7%,100%,111%,104%,110%,105%,101%,97.6%,104%,103%,93.4%,–,109%,–
COc1ccccc1NC(=O)c1cc2cc(Br)ccc2cc1O,-5.13% (active),-29.6% (active),9.55% (active),104%,18.7%,1.19% (active),-46% (active),4.13% (active),6.12% (active),5.05% (active),9.84% (active),18.8%,10.2%,10.9%,-2.37% (active),20.1%,9.92% (active),–
CCOC(=O)CCCC(=O)OCC,102%,113%,103%,101%,101%,96.7%,102%,102%,96.2%,106%,96.4%,104%,106%,102%,97.9%,105%,99.6%,–
COCCOCCCl,108%,115%,110%,106%,105%,109%,116%,111%,102%,109%,98.1%,107%,106%,101%,–,101%,107%,99.7%
CCOc1ccc2[nH]c(=S)sc2c1,97.7%,97.1%,96.4%,97.6%,108%,105%,88.5%,117%,96%,104%,94.5%,107%,99.3%,–,102%,97.9%,116%,105%
COC(=O)c1cccnc1,104%,106%,92.2%,90.3%,110%,101%,91.9%,106%,99.3%,95.9%,118%,–,105%,97.4%,96.4%,104%,112%,97.8%
CCCCCCCO,91.5%,102%,99.7%,87.5%,97.9%,106%,115%,115%,102%,107%,104%,–,114%,95%,88.8%,107%,112%,102%
CCOC(=O)C1=C(C)NC(=O)NC1c1cccs1 (stereo not drawn),76.5%,99.8%,94.1%,122%,117%,105%,113%,118%,99%,111%,102%,–,125%,105%,101%,–,109%,116%
Clc1ccc(-c2nnc(-c3cccc4ccccc34)o2)cc1,85.5%,101%,94.7%,93.3%,84.1%,91.6%,69.2%,103%,103%,95.6%,53.4%,–,96%,93%,32.2%,104%,102%,–
